# Source: PubChem BioAssay AID1918990 (ICCB-Longwood Screening Facility, Harvard Medical School, 2023)
# In all, about 29,000 compounds went through this assay and about 85 (0.3%) were called active.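 Rule for the calls: active = replicate mean overnight rise in green fluorescent reporter signal, 3 or more SD over negative controls; inactive = the rest.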 Shown is part of a subset that was picked to be rich in actives. Square brackets hold non-standard residues; d marks the D form. Side chains are listed from the residue outwards. Peptide text beside a SMILES is read from it. * marks the point of attachment. X1 = CCC(C)C(N)C1=NC(C(=O)*)CS1; Orn = NCCC[CH](N)C(=O)O
# Assay: activators of Burkholderia fixLJ two-component system, primary screen, B. multivorans, GFP reporter (AID 1918990)
# Settings: B. multivorans fixK-promoter GFP reporter, 18 h; active compounds read high
row,SMILES,z-score
1,Cc1ccc(NC(=O)C(Cc2ccccc2)NS(=O)(=O)c2ccc3c(c2)oc(=O)n3C)cc1C (stereo not drawn),0.54 (inactive)
2,COc1cccc(CNC(=O)c2cc(=O)[nH]c3ccc(S(=O)(=O)N4CCCCC4)cc23)c1,-0.5 (inactive)
3,Cc1ccc(Nc2c(-c3ccc(C)cc3)nc3cnccn23)cc1,-1.25 (inactive)
4,CCOC(=O)c1ccc(-c2ccc(/C=C(\C#N)C(=O)Nc3ccc(OCC)cc3)o2)cc1,0.84 (inactive)
5,COC(=O)c1ccc(NC(=O)c2cccc3c2C(=O)N(C2CCCCC2)C3)cc1,-0.11 (inactive)
6,CCCc1noc(C2CCC(=O)N(Cc3ccc(Cl)cc3)C2)n1 (stereo not drawn),-0.44 (inactive)
7,CCOc1ccc(NC(=O)c2cnn(-c3ccccc3)c2-n2cccc2)cc1,0.15 (inactive)
8,CN(Cc1ccccc1)C(=O)c1cc2c(=O)n(C)c3ccccc3c2s1,0.14 (inactive)
9,Cc1ccc(CN(C)S(=O)(=O)c2c(Cl)nc3sccn23)o1,1.01 (inactive)
10,Cc1cc(C(=O)NCCCc2nnc3ccccn23)nc(C)n1,-0.17 (inactive)
11,Cc1ccc(C)c(Nc2nnc(-c3ccc(C)c(S(=O)(=O)N4CCCCC4)c3)c3ccccc23)c1,-0.47 (inactive)
12,Cc1cccc(C)c1OCC(=O)NC(Cc1c[nH]c2ccccc12)C(=O)O (stereo not drawn),0.01 (inactive)
13,COc1ccc(C2=NC(c3ccncc3)=Nc3ccc(Br)cc3N2)cc1,-0.81 (inactive)
14,Cc1cc(C)cc(NS(=O)(=O)c2ccc3[nH]cc(C(=O)N4CCCCC4)c(=O)c3c2)c1,-1.09 (inactive)
15,Cc1cc(C(=O)NCc2nc(N)n[nH]2)c2c(C)nn(C)c2n1,0.15 (inactive)
16,Cc1cc(C)nc(CCNC(=O)N(Cc2ccncc2)CC2CCC(=O)N2)n1 (stereo not drawn),0.83 (inactive)
17,CN1CCCn2nc(C(=O)NCCCCc3ccccc3)cc2C1,-1.24 (inactive)
18,CCn1c(C(=O)Nc2cc(Cl)ccc2C)cc2sc(Cl)cc21,-0.88 (inactive)
19,Cc1ccc(N2CC(C(=O)Nc3ccc(N(C)C)cc3)CC2=O)cc1Cl (stereo not drawn),0.09 (inactive)
20,COc1cc(C(=O)N2CCC(O)(c3ccc(C)cn3)CC2)nc(OC)n1,-2.73 (inactive)
21,COc1ccc(OCCCn2c(C3CC(=O)N(c4ccc(F)cc4)C3)nc3ccccc32)cc1 (stereo not drawn),0.64 (inactive)

row,SMILES,z-score
1,Cc1c(NC(=O)c2cc(=O)c3ccccc3o2)c(=O)n(-c2ccccc2)n1C,-0.69 (inactive)
2,COc1cccc(Cn2c(SCc3ccc(C(=O)N4CCCCC4)cc3)nc3ccncc32)c1,-4.02 (inactive)
3,CC1CCCCN1Cc1c(O)ccc2c(=O)c(-c3cccc(Cl)c3)c(C(F)(F)F)oc12 (stereo not drawn),-3.67 (inactive)
4,O=C(CCc1cccc(Cl)c1)NC1COCC1Cc1ccncc1 (stereo not drawn),-0.84 (inactive)
5,O=C(CSc1ccncc1)NC1CCOCC1Oc1cccc(F)c1 (stereo not drawn),-0.58 (inactive)
6,Cc1c(C(=O)N2CCC3(CC2)OCCCC3O)n(C)c2ccccc12 (stereo not drawn),-0.28 (inactive)
7,Cn1c(=O)c2c(nc(SCC(=O)Nc3ccc(F)cc3)n2Cc2ccccc2)n(C)c1=O,-1.14 (inactive)
8,CC(Cn1cccn1)NC1CCN(C(=O)c2cccnc2)CC1 (stereo not drawn),-2 (inactive)
9,COc1ccc(CNc2nc(-c3ccc(Cl)cc3)nn2S(=O)(=O)c2ccc(C)cc2)cc1,-1.03 (inactive)
10,COc1cccc(OCc2cc(C(=O)N(C)Cc3nncn3C)n[nH]2)c1,-1.49 (inactive)
11,Cc1ccc(C(=O)Nc2ccccc2F)cc1S(=O)(=O)N1CCOCC1,-1.43 (inactive)
12,COCCN(CCOC)C(=O)c1ccc(-c2ncccc2Cl)cc1,0.44 (inactive)
13,CC(NC(=O)N1CCCN(C(=O)C(F)(F)F)CC1)c1ccc(Cl)cc1 (stereo not drawn),0.97 (inactive)
14,CC1CCC2(CC1)N=C(c1ccccc1)C(=O)N2CC(=O)Nc1ccc(F)c(Cl)c1 (stereo not drawn),-1.75 (inactive)
15,CCn1c(=O)c(=O)n(CC)c2cc(N3CCCCC3)c(NC(=O)c3ccc(Cl)cc3)cc21,15.3 (active)
16,CS(=O)(=O)N1CCCn2nc(CNC(=O)CC3CCCC3)cc2C1,-0.69 (inactive)
17,CC(C)S(=O)(=O)c1oc(-c2ccc(F)cc2)nc1S(=O)(=O)c1ccc(F)cc1,-3.54 (inactive)
18,CCOC(=O)c1cnc2c(C)cc(C)cc2c1Nc1ccc(N2CCOCC2)cc1,-0.2 (inactive)
19,CCNC(=O)Cn1nc(C)n2c(cc3c(OC)cccc32)c1=O,-1.37 (inactive)
20,CC(C)Cn1c(=O)c2ccccc2n2c(CCC(=O)N3CCN(c4cccc(Cl)c4)CC3)nnc12,-1.08 (inactive)
21,Cc1ccc(OCC(=O)NC(c2ccc3c(c2)CCO3)C2CC(O)C2)cc1 (stereo not drawn),0.72 (inactive)

row,SMILES,z-score
1,Cc1ccc(Cl)cc1NC(=O)CCS(=O)(=O)c1ccc(Br)s1,-1.34 (inactive)
2,COc1c(Cl)cc(C(=O)N(Cc2ccccc2F)C2CCS(=O)(=O)C2)cc1Cl (stereo not drawn),-0.89 (inactive)
3,COc1ccc(C2=NC3(CCCCC3)N(CC(=O)Nc3ccc(C(C)C)cc3)C2=O)cc1,-0.47 (inactive)
4,C#CC(C)(CC)NC(=O)Cn1nnc(-c2ccc(OCc3c(F)cccc3Cl)cc2)n1 (stereo not drawn),0.9 (inactive)
5,c1ccc(-c2noc(CCn3ccnc3-c3cnsc3)n2)nc1,0.47 (inactive)
6,COc1cc(Br)cc2cc(S(=O)(=O)c3ccccc3)c(=O)oc12,-0.19 (inactive)
7,CCOC(=O)c1cc2c(=O)n3ccccc3nc2n(CCCOC)c1=NC(=O)C(C)(C)Oc1ccc(Cl)cc1,-0.51 (inactive)
8,CN(CC(=O)Nc1cccc(C(F)(F)F)c1)S(=O)(=O)c1cccs1,-1.64 (inactive)
9,Cc1ccc(-c2nc(S(=O)(=O)c3ccc(C)cc3)c(N3CCCCCC3)o2)cc1,-0.18 (inactive)
10,COc1ccccc1-c1cc(C(F)(F)F)nc(S(=O)(=O)CCCC(=O)Nc2ccc(F)cc2F)n1,-0.87 (inactive)
11,Cc1cccc(C(=O)N2CCC[C@@]3(CN(Cc4ncc(C)[nH]4)CCC3O)C2)c1 (stereo partly drawn),0.68 (inactive)
12,CCCOc1ccc(CNC(=O)C2CCN(c3nn4c(=O)cc(C)nc4s3)CC2)cc1,0.43 (inactive)
13,CCCc1cc(CNC(=O)c2ccc3c(c2)OCC(=O)N3)on1,0.27 (inactive)
14,COc1ccc(CNC(=O)Cc2coc3ccc(C(C)C)cc23)cc1,-1.14 (inactive)
15,Cc1cccc(NC(=O)C2CCCN2S(=O)(=O)c2cccc3nsnc23)c1C (stereo not drawn),0.05 (inactive)
16,CCC(C)C(N)C1=NC(C(=O)NC(CC(C)C)C(=O)NC(CCC(=O)O)C(=O)NC(C(=O)NCCCCC2NC(=O)C(CC(N)=O)NC(=O)C(CC(=O)O)NC(=O)C(Cc3cnc[nH]3)NC(=O)C(Cc3ccccc3)NC(=O)C(C(C)CC)NC(=O)C(CCCN)NC2=O)C(C)CC)CS1 (stereo not drawn) (cyclo(DNK([Ile-Glu-Leu-X1])[Orn]IFH); configuration not given here),-0.77 (inactive)
17,O=C1CC(c2nnc(Cc3ccc(Cl)cc3)o2)CN1c1ccccc1 (stereo not drawn),0.07 (inactive)
18,CC(C)(C)C(Cn1ccnc1)NC(=O)C=Cc1cc(CO)cs1 (stereo not drawn),0.54 (inactive)
19,Cn1c(=O)c2sccc2n2c(CCC(=O)NCc3ccccc3Cl)nnc12,-0.54 (inactive)
20,CCc1ccccc1NC(=O)N1CCC2(CC1)Oc1ccccc1C(=O)N2Cc1ccccc1F,-0.81 (inactive)
21,O=C(NC1CCCC1Cc1ccc(F)cc1)c1cccc(=O)[nH]1 (stereo not drawn),0.15 (inactive)

row,SMILES,z-score
1,COc1cccc(NC(=O)C2CCN(c3cc(C)nc4c(-c5ccc(Cl)cc5)c(C)nn34)CC2)c1,-0.45 (inactive)
2,COc1ccc(-c2nc3ccccc3o2)cc1NC(=O)c1cc([N+](=O)[O-])ccc1N1CCOCC1,-1.81 (inactive)
3,CCCSc1ncc(Cl)c(C(=O)Nc2c(C(=O)Nc3ccccc3)oc3ccccc23)n1,-0.41 (inactive)
4,COC(=O)c1ccc(C2C(C(=O)Nc3ccccc3)=C(C)Nc3nc4ccccc4n32)cc1 (stereo not drawn),-1.77 (inactive)
5,CCOc1ccc(-c2cc3nc(C4CCN(C(=O)OC(C)(C)C)CC4)c(C(=O)Nc4cccc(CC)c4)cn3n2)cc1,-0.21 (inactive)
6,COc1cc2nc(NCC(C)c3ccccc3)n3nc(-c4ccccc4)nc3c2cc1OC (stereo not drawn),-0.67 (inactive)
7,CCOc1ccc(-c2n[nH]c3c2C(c2ccccc2OC)N(c2ccc(Br)cc2)C3=O)cc1 (stereo not drawn),-0.62 (inactive)
8,CN(C)C(=O)N1CCC(C(=O)NC2COCC2Cc2ccncc2)CC1 (stereo not drawn),-2.62 (inactive)
9,COc1ccc(-c2noc(CSc3nc(C)cc(=O)[nH]3)n2)cc1OC,-1.97 (inactive)
10,COc1ncccc1NC(=O)NCc1nncn1C1CCCCC1,0.26 (inactive)
11,COc1ccc(NC(=O)c2cnc(Nc3ccc(C)c(Cl)c3)c3ccccc23)cc1OC,0.07 (inactive)
12,COc1cc(NC(=O)CCNC(=O)Cn2ccc3ccccc3c2=O)cc(OC)c1OC,0.24 (inactive)
13,CCCOc1ccc(C2c3c(-c4ccccc4O)n[nH]c3C(=O)N2Cc2cccnc2)cc1 (stereo not drawn),-1.98 (inactive)
14,CN(C)C1CN(Cc2cnc(-c3ccc(Cl)cc3)nc2)CC1O (stereo not drawn),-0.39 (inactive)
15,COc1ccc(CNC(=O)c2cc3c(=O)[nH]c4ccc(C)cc4c3s2)c(OC)c1,-1.16 (inactive)
16,Cc1ccc(-c2nc3cccc(C)n3c2Nc2ccc3c(c2)OCCO3)cc1,0.46 (inactive)
17,CCc1ccccc1N1CC(c2nc3ccccc3n2CCCCOc2ccccc2)CC1=O (stereo not drawn),5.94 (active)
18,CN(CCNC(=O)CN1CCCC(c2ccccc2)C1)S(C)(=O)=O (stereo not drawn),0.17 (inactive)
19,COc1ccc(NC(=O)CNC(=O)Cn2ccc3ccccc3c2=O)c(OC)c1,-2.14 (inactive)
20,COc1ccc(OC)c(-c2nc(CN3CCNC(=O)CC3)c(C)o2)c1,-1.03 (inactive)
